Compound activity: PubChem BioAssay, National Center for Advancing Translational Sciences (NCATS)
Most compounds without a hit are left out; they make up all but 2.3% or so of the library.
Tau fluor cs: Counterscreen qHTS for Inhibitors of Tau Fibril Formation, Fluorescence Polarization; tau K18 P301L Alexa594 fluorescence, heparin fibrillization; Potency, µM (doses to about 57.7 µM); hit rate 0.93% among 280,000; AID 1463, 2008; note: nearly all actives have a fitted effect of over 55% in size
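Human tau K18 P301L (15 uM unlabeled, 0.24 uM Alexa 594-labeled) in 100 mM sodium acetate pH 7 with 20 uM heparin, 6 hr at 37 C. ThT 30 uM added, 1 hr ambient; Alexa 594 FP and total fluorescence read at 555/632 nm.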
FBPA coupling cs: qHTS Assay for Inhibitors of Fructose-1,6-bisphosphate Aldolase from Giardia Lamblia: Coupling assay counterscreen. coupling enzyme system counterscreen, AmpLite Red fluorescence. activity change, negative = inhibition, % at 58.2 µM, hits read low. AID 2472, 2010. hit rate 0.67% among 290,000; in the data active = activity change below about -30%
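Compounds tested against the coupling enzymes alone at 57.5 uM final; readout was AmpLite Red fluorescence (525/598 nm) after 20 min at RT.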
Tau ThT inhib: qHTS for Inhibitors of Tau Fibril Formation, Thioflavin T Binding; Microtubule-associated protein tau (Homo sapiens), P10636; recombinant tau K18 P301L (four-repeat tau fragment), heparin-induced fibrillization, ThT fluorescence; Potency, µM (doses to about 57.4 µM), usual class: inhibitors; hit rate 2.1% among 270,000; AID 1460, 2008; note: nearly all actives have a fitted effect of over 55% in size
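Aggregation was driven by heparin (20 uM final) acting on recombinant tau […] bearing P301L in 100 mM sodium acetate pH 7; fibrils were detected with Thioflavin T.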
USP1-UAF1 inh: Inhibitors of USP1/UAF1: Primary Screen | Ubiquitin carboxyl-terminal hydrolase 1 (Homo sapiens), O94782 | recombinant USP1/UAF1, Ub-Rhodamine cleavage fluorescence | Potency, µM (titrated, usually from 57.1 µM), hits mostly inhibitors | hit rate 0.23% among 390,000 | AID 743255, 2014; note: nearly all actives have a fitted effect of over 60% in size
Target sequence (O94782 whole entry, looked up): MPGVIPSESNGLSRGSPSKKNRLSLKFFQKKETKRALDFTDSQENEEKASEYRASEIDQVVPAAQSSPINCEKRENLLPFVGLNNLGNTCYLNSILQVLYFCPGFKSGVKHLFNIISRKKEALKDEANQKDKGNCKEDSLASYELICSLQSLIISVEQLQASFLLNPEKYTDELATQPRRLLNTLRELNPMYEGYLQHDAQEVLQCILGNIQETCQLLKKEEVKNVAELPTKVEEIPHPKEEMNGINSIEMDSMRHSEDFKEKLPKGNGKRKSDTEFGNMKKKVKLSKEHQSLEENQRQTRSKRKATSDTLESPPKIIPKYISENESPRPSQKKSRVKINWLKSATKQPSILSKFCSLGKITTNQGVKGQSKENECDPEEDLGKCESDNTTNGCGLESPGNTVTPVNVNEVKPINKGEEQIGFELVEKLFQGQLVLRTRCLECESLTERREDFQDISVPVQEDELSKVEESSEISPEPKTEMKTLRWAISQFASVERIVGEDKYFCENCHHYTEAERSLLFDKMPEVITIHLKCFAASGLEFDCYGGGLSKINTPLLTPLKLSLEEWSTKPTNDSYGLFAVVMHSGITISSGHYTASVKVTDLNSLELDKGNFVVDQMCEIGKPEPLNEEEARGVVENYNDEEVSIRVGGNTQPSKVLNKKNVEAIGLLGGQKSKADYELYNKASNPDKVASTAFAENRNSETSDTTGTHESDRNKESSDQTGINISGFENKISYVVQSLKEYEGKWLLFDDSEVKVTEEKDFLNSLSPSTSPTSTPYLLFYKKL
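USP1/UAF1 complex (1 nM) preincubated 15 min at room temperature with compound, then Ub-Rho substrate (150 nM final) added. Kinetic fluorescence at 480/540 nm over 6 reads at 60 s intervals; 50 mM HEPES pH 7.8, 0.5 mM EDTA, 0.1 mg/ml BSA, 1 mM TCEP, 0.01% Tween-20.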
Tau fibril FP: qHTS for Inhibitors of Tau Fibril Formation, Fluorescence Polarization; Microtubule-associated protein tau (Homo sapiens), P10636; K18 P301L tau heparin fibrillization, Alexa594 FP, 6 h; Potency, µM (series often up to 57.7 µM), most hits filed as inhibitors; hit rate 0.39% among 280,000; AID 1468, 2008; note: nearly all actives have a fitted effect of over 55% in size
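Human tau K18 […] P301L fragment, 15 uM unlabeled plus 0.24 uM Alexa 594-labeled tau (final), with compound and 20 uM heparin in 100 mM sodium acetate pH 7; 6 hr at 37 C, then Alexa 594 FP read.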
A number is an active result; n = inactive; u = inconclusive; x = no result shown; [ ] = remark or other dose. Unless noted, calls come from the whole dose curve; as a rule, active = well fitted curve in the direction sought with a large enough effect; inconclusive = small, poorly fitted or top-dose-only effect, or another doubt; inactive = no such curve, though single readings can be large; an effect the other way counts as inactive or inconclusive.

SMILES	Tau fluor cs	FBPA coupling cs	Tau ThT inhib	USP1-UAF1 inh	Tau fibril FP
CCN(CC)c1cc(C)c2cc(NC(=O)CNC(C)=O)ccc2n1	n	n	n	n	n
Cc1nc(C/C(=N\Nc2ccccc2)c2ccc(O)cc2O)cs1	25µM[quencher]	n	u	n	n
Fc1ccc(CNc2ncnc3onc(-c4ccc(F)cc4)c23)cc1	n	x	n	n	n
CC(=O)Nc1cccc(-c2nnc(SCC(=O)c3cc([N+](=O)[O-])ccc3Cl)o2)c1	20µM[quencher]	x	u	u	n
COc1ccc(NC(=O)c2ccc3c(c2)NC(=O)CS3)cc1S(=O)(=O)Nc1ccc(Br)cc1	u	n	n	n	28µM
COc1cc(CNCc2ccco2)ccc1OCc1ccccc1	n	n	n	n	n
COc1ccc(OC)c(/C=N/NC(=O)CC(=O)NCc2ccccc2)c1	n	-33	n	n	n
COC(=O)Nc1ccc(Cl)c(Cl)c1	x	n	x	x	x
COc1cccc(Nc2nc(N)c([N+](=O)[O-])c(NCc3ccccc3)n2)c1	15.8µM[quencher]	n	u	n	u
COc1cc(/C=C2\SC(=Nc3ccccc3OC)NC2=O)ccc1O	x	n	x	n	x
O=[N+]([O-])c1cc(C2Nc3cccc4cccc(c34)N2)ccc1Cl	17.8µM[quencher]	n	17.8µM	n	u
CC(=O)NCc1ccc(S(=O)(=O)NC(C(=O)O)C(C)C)cc1 (stereo not drawn)	n	n	25.1µM	n	u
COc1ccccc1N(CC(=O)NCCSc1ccccc1)S(=O)(=O)c1ccc(C)cc1	u	x	n	n	n
COc1ccc(CCNC(=O)c2cnc3sc(N4CCOCC4)nn3c2=O)cc1OC	n	x	n	n	n
COc1cc(NC(C)=O)c2ncccc2c1[N+](=O)[O-]	n	-66	n	n	n
CC(=O)N1CCC(=NNc2ccc(S(N)(=O)=O)cc2[N+](=O)[O-])CC1	n	n	u	n	n
Cc1cccc(Nc2nc(N)c([N+](=O)[O-])c(NCc3ccccc3)n2)c1	u	n	u	n	u
Cc1ccc(NC(=O)c2ccc(COc3ccccc3Cl)o2)cc1	n	x	n	n	n
O=c1[nH]c(SCc2ccc(F)cc2)nc2c1CCCC2	n	x	n	n	u
Cc1ccc(-c2cc(C(=O)N/N=C/c3ccc([N+](=O)[O-])o3)c3ccccc3n2)o1	x	x	x	n	x
Cn1c(=O)c(Nc2ccc(Cl)cc2)c2c3c(cccc31)C(=O)c1ccccc1-2	u	n	u	10µM	n
COc1ccc2nc(/N=C/c3c(C)[nH]n(-c4ccc(C)cc4)c3=O)sc2c1	u	n	18µM	n	n
COc1ccc(S(=O)(=O)N2CN(Cc3ccco3)c3nc4ccccc4nc32)cc1	n	n	22µM	u	u
Cc1ccccc1NC1=C/C(=N\S(=O)(=O)c2cccs2)c2ccccc2C1=O	u	-45.5	8.91µM	2.24µM	n
CN1CC=C2C(C#N)=C(N)C(C#N)(C#N)[C@H](c3cccc(Cl)c3)C2C1 (stereo partly drawn)	n	-36.4	20µM	n	u
SMILES	Tau fluor cs	FBPA coupling cs	Tau ThT inhib	USP1-UAF1 inh	Tau fibril FP
COc1cc(Nc2nc(-c3ccccc3)c3cc(C)ccc3n2)cc(OC)c1OC	u	n	16µM	n	u
Cc1ccccc1OCCNc1cc(N2CC(C)NC(C)C2)ccc1[N+](=O)[O-] (stereo not drawn)	u	n	17.8µM	n	u
COc1ccccc1CCNC(=O)C(C)Sc1nc(-c2ccccc2)cc(C(F)(F)F)n1 (stereo not drawn)	n	x	n	n	n
C/C(=N\NC(=O)c1cc2ccccc2cc1O)c1ccc2c(c1)OCO2	u	n	7.08µM	n	n
CCC(=O)NC1CC(=O)N(c2ccc3c(c2)OCCO3)C1 (stereo not drawn)	n	x	n	n	n
CSc1ccc(CCNC(=O)c2cc3c(-c4ccccc4F)nn(C)c3s2)cc1	u	x	n	u	u
C/C(=N\Nc1nc(C)c(C)s1)c1ccc([N+](=O)[O-])cc1	u	n	14µM	n	n
COc1cccc(-c2nc(SCC(=O)NC3CCCC3)c(-c3ccc(F)cc3)[nH]2)c1	12.6µM[quencher]	x	u	n	n
CCCCNC(=O)CSc1nc2ccc(N3CCOCC3)cc2c(=O)n1Cc1ccc(OC)cc1	n	-30.7	u	n	n
Nc1cc(N2CCCC2)c(Cl)cc1[N+](=O)[O-]	n	n	16µM	n	n
O=C(COc1ccc(Cl)cc1)OCc1csc(Nc2ccccc2)n1	14µM[quencher]	n	u	n	n
CCOc1ccccc1NC(=O)C1CCN(S(=O)(=O)c2c(C)noc2/C=C/c2ccc(C)cc2)CC1	n	x	n	n	n
COc1cc(-c2ccno2)ccc1S(=O)(=O)N1CCN(c2ccc(C(C)=O)cc2)CC1	n	x	u	n	n
O=C1NC(=O)/C(=C/c2ccc(-c3cc(C(=O)O)ccc3Cl)o2)S1	x	n	x	u	x
COc1ccc(S(=O)(=O)c2c(Nc3c(C)cccc3C)sc(C(=O)c3ccc4c(c3)OCO4)c2N)cc1	n	x	n	n	n
O=C(CCS(=O)(=O)c1nc(-c2cccs2)cc(C(F)(F)F)n1)Nc1ccc(OC(F)(F)F)cc1	n	x	n	14.1µM	n
O=C(NCCc1ccccc1)C(=O)c1c(-c2ccccc2)cc2ccccn12	n	n	u	n	n
O=C(NCc1ccccc1Cl)c1ccc(NC(=O)N2CCSc3ccccc32)cc1	n	x	n	n	n
COc1ccc(S(=O)(=O)Nc2cccc(-c3ccc(N4CCC(C)CC4)nn3)c2)c(OC)c1	n	x	n	n	n
O=C(Nc1ccccc1C(=O)N/N=C/c1ccc(F)cc1)c1ccccc1Br	u	-33	n	n	u
Cc1ccc(NC(=O)Cn2nnc(-c3nc(-c4ccncc4)no3)c2N)c(C)c1	n	x	n	n	n
CCc1nc2ccc(C(=O)NCc3cc(OC)ccc3OC)cc2nc1CC	n	x	n	n	n
CCC(C)NC(=O)Cn1c(=O)n(-c2ccc(C)c(C)c2)c(=O)c2c3c(sc21)CCCCC3 (stereo not drawn)	n	x	n	n	n
Cc1ccc2c(c1)N(C(=O)Nc1cccc3c1CCCC3)CC(C)O2 (stereo not drawn)	u	x	n	n	n
Nc1cc(Cl)nc(N/N=C/c2ccc([N+](=O)[O-])cc2)n1	n	n	5.62µM	n	n
O=C(COc1ccccc1Cl)N1CCN(c2ccc([N+](=O)[O-])c(N3CCOCC3)c2)CC1	u	n	13µM	n	n
COc1ccc(C)cc1NC(=O)N(Cc1ccc(C)o1)C1CCN(C(C)=O)CC1	n	x	n	n	n
O=C(CC1Nc2cccc3cccc(c23)NC1=O)Nc1ccccc1 (stereo not drawn)	n	-40	n	n	n
CCSc1ncc(/C=N/Nc2ccccc2)n1C	u	n	4.5µM	n	u
